PubChem BioAssay AID1159580 (chemical genetic matrix, 2015)
Several values for one entry are separate records, joined by “and”; a condition that tells them apart may be missing. Identical values can stand only once. Hit rate of the full screen: of about 5,500 compounds, about 2,000 (36%) were called active. Roughly 18% stayed inconclusive and do not appear here. Cut-off read from the data, not from the text of the source: active = normalized growth mostly below about 0.91 (no sharp cut-off); inconclusive = no clear call, values can overlap the other calls; inactive = mostly above about 0.92. The list shows a part of the results.

Assay: chemical genetic growth profiling, strain panel (AID 1159580);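 note: tested at 20 µM; growth read once vehicle control cultures reached saturation at 30 °C; 1 = growth at the plate median or of vehicle wells; lower values mean less growth of the strain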
Conditions: S. cerevisiae deletion strains, growth OD

Measured: normalized growth

C[C@@H]1O[C@@H](O[C@H]2CC[C@]3(C=O)C4CC[C@]5(C)[C@@H](C6=CC(=O)OC6)CC[C@]5(O)C4CC[C@]3(O)C2)[C@H](O)[C@H](O)[C@H]1O (stereo not given in full)
inactive: locus YAL021C, strain ccr4, active compounds read low 1.02 | locus YAL026C, strain drs2, active compounds read low 0.997 | locus YAL030W, strain snc1, active compounds read low 0.998 | locus YBL061C, strain skt5, active compounds read low 0.991 | locus YBR009C, strain hhf1, active compounds read low 0.979 | locus YBR021W, strain FUR4, active compounds read low 1.05 | locus YBR023C, strain chs3, active compounds read low 0.999 | locus YBR171W, strain sec66, active compounds read low 0.992 | locus YBR229C, strain ROT2, active compounds read low 0.962 | locus YBR231C, strain swc5, active compounds read low 0.987 | locus YBR279W, strain paf1, active compounds read low 1 | locus YCL011C, strain gbp2, active compounds read low 0.999 | locus YCL016C, strain dcc1, active compounds read low 0.996 | locus YCL029C, strain bik1, active compounds read low 0.985 | locus YCL061C, strain MRC1, active compounds read low 1 | locus YCL069W, strain vba3, active compounds read low 1.01 | locus YCR088W, strain abp1, active compounds read low 0.997 | locus YDL005C, strain med2, active compounds read low 0.999 | locus YDL035C, strain GPR1, active compounds read low 0.999 | locus YDL040C, strain nat1, active compounds read low 0.978 | locus YDL074C, strain BRE1, active compounds read low 1.05 | locus YDL101C, strain DUN1, active compounds read low 0.976 | locus YDL134C, strain PPH21, active compounds read low 0.989 | locus YDL185W, strain tfp1, active compounds read low 0.987 | locus YDL192W, strain arf1, active compounds read low 0.99 | locus YDR001C, strain nth1, active compounds read low 1 | locus YDR069C, strain doa4, active compounds read low 0.984 | locus YDR101C, strain arx1, active compounds read low 1.02 | locus YDR137W, strain rgp1, active compounds read low 1.01 | locus YDR150W, strain NUM1, active compounds read low 0.995 | locus YDR159W, strain sac3, active compounds read low 0.95 | locus YDR162C, strain NBP2, active compounds read low 0.934 | locus YDR195W, strain ref2 0.927 | locus YDR297W, strain sur2, active compounds read low 0.996 | locus YDR318W, strain mcm21, active compounds read low 0.979 | locus YDR334W, strain swr1, active compounds read low 0.998 | locus YDR335W, strain msn5, active compounds read low 1 | locus YDR388W, active compounds read low 0.999 | locus YDR392W, strain spt3, active compounds read low 0.88 | locus YDR502C, strain sam2, active compounds read low 0.982 | locus YEL003W, strain gim4, active compounds read low 0.999 | locus YEL037C, strain rad23, active compounds read low 1.01 | locus YEL061C, strain CIN8 (second series), active compounds read low 1 | locus YEL061C, strain CIN8, active compounds read low 0.996 | locus YER015W, strain faa2, active compounds read low 0.992 | locus YER016W, strain bim1, active compounds read low 0.99 | locus YER110C, active compounds read low 0.985 | locus YER111C, strain swi4, active compounds read low 0.988 | locus YER155C, strain BEM2 (second series), active compounds read low 0.978 | locus YER155C, strain BEM2, active compounds read low 1.01 | locus YER167W, strain BCK2, active compounds read low 0.999 | locus YFR010W, strain ubp6, active compounds read low 0.999 | locus YGL078C, strain dbp3, active compounds read low 0.989 | locus YGL086W, strain mad1, active compounds read low 1.04 | locus YGL167C, strain pmr1, active compounds read low 0.982 | locus YGL173C, strain kem1, active compounds read low 0.99 | locus YGL227W, strain vid30, active compounds read low 0.99 | locus YGL240W, strain doc1, active compounds read low 0.969 | locus YGL248W, strain PDE1, active compounds read low 0.976 | locus YGL253W, strain hxk2, active compounds read low 0.992 | locus YGR078C, strain PAC10, active compounds read low 0.974 | locus YGR135W, strain pre9, active compounds read low 0.966 | locus YGR229C, strain SMI1, active compounds read low 0.987 | locus YGR252W, strain gcn5, active compounds read low 0.953 | locus YHR013C, strain ard1, active compounds read low 0.954 | locus YHR027C, strain rpn1, active compounds read low 0.996 | locus YHR030C, strain SLT2, active compounds read low 1.01 and 0.997 | locus YHR079C, strain IRE1 (second series), active compounds read low 1.01 | locus YHR079C, strain IRE1, active compounds read low 0.992 | locus YHR094C, strain hxt1, active compounds read low 0.986 | locus YHR129C, strain ARP1, active compounds read low 1 | locus YHR142W, strain chs7, active compounds read low 1.03 | locus YHR200W, strain rpn10, active compounds read low 1 | locus YIL066C, strain RNR3, active compounds read low 0.984 | locus YIL073C, strain SPO22, active compounds read low 1.02 | locus YIL125W, strain kgd1, active compounds read low 0.988 | locus YIR030C, strain dcg1, active compounds read low 0.995 | locus YJL092W, strain hpr5, active compounds read low 1 | locus YJL095W, strain BCK1 (second series), active compounds read low 0.998 | locus YJL095W, strain BCK1, active compounds read low 0.965 and 0.985 | locus YJL115W, strain asf1, active compounds read low 0.999 | locus YJL129C, strain trk1, active compounds read low 1.01 | locus YJL134W, strain LCB3, active compounds read low 0.994 | locus YJL154C, strain vps35, active compounds read low 1.01 | locus YJL164C, strain tpk1, active compounds read low 1.01 | locus YJL166W, strain qcr8, active compounds read low 0.99 | locus YJL168C, strain set2, active compounds read low 0.99 | locus YJL187C, strain SWE1 (second series), active compounds read low 0.97 | locus YJL187C, strain SWE1, active compounds read low 1 | locus YJR043C, strain POL32, active compounds read low 0.99
